This is a sample that favours compounds with a hit; in the whole collection about 2.4% have one here.
EP2 mod: modulators of human EP2 prostaglandin E2 receptor; P43116; AID 940; induction, % at 25 µM; EP2-expressing cells, cAMP HTRF FRET, PGE2 co-stimulation; actives 0.83% (n = 260,000);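 active = compounds whose cAMP rise, as percent of the full-agonist control response, exceeds 60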;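 also: rat C6 glioma line stably carrying human EP2 under a CMV promoter; the protocol text gives 20 µM as final concentration; 100% = response of wells given 1 µM PGE2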
Insulin prom inh: TRM-6 insulin promoter activity inhibition; inhibition, % at 2 µM; AID 1273; TRM-6 cells (human fetal islet line), insulin promoter-eGFP reporter, imaging; reporter expression induced with tamoxifen; actives 0.9% (n = 130,000);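 active = inhibition above the mean plus 3 SD, with well images judged a real hit on visual review, cut at about 60% in these data, passing the limit was not always enough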
PGE2 EP2 inh: blocks the human prostaglandin E2 receptor EP2; P43116; C6 glioma cells expressing human EP2, cAMP TR-FRET; cells stimulated with saturating PGE2; inhibition, % at 25 µM; actives 0.52% (n = 260,000); AID 1422;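 active = percent inhibition above 40 after rounding to a whole number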;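 also: rat C6 glioma host cells with rolipram phosphodiesterase inhibitor present; the protocol text gives 20 µM as final concentration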
S1P4 agonist: agonists of human S1P4 receptor | O95977 | S1P4-expressing cell line, agonist reporter assay | activation, % at 4.98 µM | actives 0.35% (n = 220,000); in the data active = activation above about 11%;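 also: 0% = DMSO vehicle and 100% = reference agonist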
Target sequence (O95977 whole entry, looked up): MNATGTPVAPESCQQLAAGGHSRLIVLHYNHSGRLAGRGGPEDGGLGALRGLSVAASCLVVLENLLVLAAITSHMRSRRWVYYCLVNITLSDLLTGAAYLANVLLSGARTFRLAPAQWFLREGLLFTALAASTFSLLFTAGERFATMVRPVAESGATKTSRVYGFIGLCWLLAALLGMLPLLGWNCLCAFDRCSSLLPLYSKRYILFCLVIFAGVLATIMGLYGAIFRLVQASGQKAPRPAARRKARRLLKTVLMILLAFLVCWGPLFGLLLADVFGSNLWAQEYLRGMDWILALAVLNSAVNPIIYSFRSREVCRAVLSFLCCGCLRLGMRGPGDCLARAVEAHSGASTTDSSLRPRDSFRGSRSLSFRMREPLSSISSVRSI
S1P4 antag: blocks the human S1P4 receptor | O95977 | S1P4-expressing cells, antagonist mode, reporter read-out | inhibition, % at 4.98 µM | actives 0.26% (n = 220,000) | AID 1510; in the data active = inhibition above about 29%;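 also: 0% = wells stimulated with agonist and 100% = vehicle wells without agonist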
S1P3 antagonist: blocks the human S1P3 receptor; CHO S1P3 NFAT-BLA reporter, FRET fluorescence, antagonist mode; inhibition, % at 4.98 µM; Q99500; AID 485; actives 0.27% (n = 170,000);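 active = inhibition above the plate cutoff, the mean inhibition of test wells on that plate plus 3 SD, cut at about 28% in these data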;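 also: cells challenged with S1P at its EC80 of 0.8 µM; blue over green emission ratio from cleaved BLA substrate after 4 h stimulation; 0% = S1P-stimulated wells and 100% = unstimulated DMSO-only wells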
EP2 confirm: human EP2 receptor cAMP induction, negative in counter-screens | calls only at 20 µM (by protocol) | C6 glioma EP2 cells, cAMP HTRF induction; plus low (about EC15) PGE2 agonist | AID 1080 | actives 47% (n = 1,300) | shares compounds with EP2 mod;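 active = cAMP induction above 50% in the main assay while under 30% in all four parallel counter assays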;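 also: rat C6 glioma cells stably expressing human EP2 receptor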
An asterisk follows results filed as active; i = inactive; · = no result shown; + = active, no number.

SMILES | EP2 mod | Insulin prom inh | PGE2 EP2 inh | S1P4 agonist | S1P4 antag | S1P3 antagonist | EP2 confirm
CC[C@H](C)C(=O)O[C@H]1C[C@@H](C)C=C2C=C[C@H](C)[C@H](CC[C@@H]3C[C@@H](O)CC(=O)O3)[C@H]21 | 33 | -22 | 10 | -2 | -7 | 1 | i
Cc1ccccc1CNC1CCCCC1 | 33 | -42 | 11 | 0 | 7 | -10 | ·
O=C(NCc1ccc(F)cc1)c1ccccc1OCc1ccccc1 | 81* | -39 | 3 | 1 | -13 | -2 | +
Cc1sc2ncnc(Sc3ccccc3C(=O)O)c2c1C | 72* | -20 | 16 | 1 | -7 | -14 | i
CC(C)(C)N(Cc1ccccc1)C(=O)c1ccc(Br)o1 | 63* | · | 5 | 1 | -12 | -3 | i
CC1CCCC(C)N1C(=O)c1ccccc1Nc1ccc(SC(F)F)cc1 (stereo unspecified) | 76* | 31 | 3 | -3 | -15 | · | i
CCC(c1nnnn1C(C)(C)C)N(CCc1ccccc1)Cc1cc2cc(C)c(C)cc2[nH]c1=O (stereo unspecified) | 15 | · | 7 | · | · | · | ·
O=C(O)c1oc(C(=O)O)c(C(=O)O)c1C(=O)O | 57 | · | 11 | · | · | · | i
CCCCCCCCC(=O)N/N=C(\C)c1cccnc1 | -6 | 19 | 12 | 0 | -10 | · | ·
O=C(NCCC1=CCCCC1)c1cccc2c1C(=O)N(C1CCCCC1)C2 | 85* | 33 | 2 | 1 | -7 | -26 | +
COc1ccc(Cl)cc1NC(=O)C1CCC(=O)N1S(=O)(=O)c1ccc(C)cc1 (stereo unspecified) | -13 | · | 13 | · | · | · | ·
Cc1nnc(SCC(=O)Nc2ccc3c(c2)OCO3)o1 | 3 | -23 | 6 | 1 | -14 | · | ·
CC(C)c1nc(SCc2c(F)cccc2Cl)c2c(=O)n(C)c(=O)n(C)c2n1 | 80* | · | 11 | 0 | -38 | -17 | +
c1cc(CNc2ccc(N3CCCC3)cc2)ccn1 | -140 | · | 15 | · | · | · | ·
CCCSc1ncnc2sc(C)c(C)c12 | 53 | 4 | 5 | 3 | -60 | -3 | i
CCCCOc1cc(C)nc(NCc2ccccc2)n1 | 78* | · | 11 | 0 | -2 | -36 | +
CC(C)OC(=O)c1c(NC(=O)c2cccs2)sc2c1CCCC2 | 54 | · | 6 | 0 | -7 | 14 | +
CC(C)C1=NN(C(=O)c2cccc(F)c2)C(O)(C(F)(F)F)C1 (stereo unspecified) | -57 | · | 10 | · | · | · | ·
CCc1ccccc1NC(=S)N(Cc1ccco1)C(C)c1cccs1 (stereo unspecified) | 60 | -27 | 4 | -1 | 13 | -29 | i
COc1ccccc1N1CC(C(=O)OCC(=O)c2ccc(F)cc2)CC1=O (stereo unspecified) | -6 | 50 | 4 | 2 | -12 | · | ·
Cc1ccc(S(=O)(=O)N(CC(=O)N=Nc2c(O)[nH]c3ccccc23)c2ccc(C)c(C)c2)cc1 | 67* | 45 | 10 | 1 | -11 | -4 | +
Cc1ccc2cc(C(c3nnnn3C3CCCC3)N3CCC(O)CC3)c(=O)[nH]c2c1C (stereo unspecified) | -17 | · | 14 | · | · | · | ·
COc1ccc(OC)c(C(=O)CSc2nnc(Cc3cccs3)n2CCc2ccccc2)c1 | 66* | 3 | 0 | 0 | -10 | · | +
Cc1ccc2[nH]c3c(=S)nc[nH]c3c2c1 | 88* | 78* | 12 | 3 | -22 | -1 | i
C/C(=N/O)c1cc(C(C)(C)C)c(O)c(C(C)(C)C)c1 | 37 | 42 | 4 | -5 | -9 | · | ·
SMILES | EP2 mod | Insulin prom inh | PGE2 EP2 inh | S1P4 agonist | S1P4 antag | S1P3 antagonist | EP2 confirm
CCCn1nnc(NC(=O)c2cccc(Cl)c2)n1 | -45 | 32 | 7 | 2 | -2 | · | ·
CCOP(=O)(OCC)c1nc(-c2cccc3ccccc23)oc1NCCc1ccc(OC)cc1 | 56 | -44 | 5 | 1 | -9 | -7 | i
COc1ccc(C2=NCC(CSc3nnnn3C)S2)cc1 (stereo unspecified) | -28 | -36 | 21 | 1 | -10 | -10 | ·
CCC1Oc2ccccc2N(Cc2ccccc2C)C1=O (stereo unspecified) | 74* | -55 | 6 | 2 | -11 | · | +
Cc1ccccc1N=C1SCC(=O)N1Cc1ccccc1 | 67* | 21 | 12 | 4 | -9 | 4 | +
COc1cc(OC)c(C2SCCCS2)cc1OC | 27 | 0 | 10 | 0 | 4 | -10 | ·
Cn1nc(C(F)(F)F)c(/C=N/OC(=O)c2ccccc2)c1Sc1ccc(Cl)cc1 | 70* | · | 14 | 0 | -7 | · | i
